According to PubChem BioAssay (NCATS):
Inconclusive results are not listed. Active and inactive are the calls of the source. Unless noted, calls come from the whole dose curve; as a rule, active = well fitted curve in the direction sought with a large enough effect; inconclusive = small, poorly fitted or top-dose-only effect, or another doubt; inactive = no such curve, though single readings can be large; an effect the other way counts as inactive or inconclusive.

Legend:
[1] = biological target: Glucocorticoid receptor (Homo sapiens) (UniProt P04150); experiment: GR-GFP Redistribution (AID 450;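 active = compounds whose dose series gives a full or clear partial fitted curve of increased nuclear translocation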; note: potency is the fitted concentration of half-maximal effect); details: U2OS GR-GFP nuclear translocation, laser cytometry, 2 h
[2] = biological target: DNA dC->dU-editing enzyme APOBEC-3G (Homo sapiens) (UniProt Q9HC16); experiment: qHTS for inhibitors of Vif-A3G interactions: Validation (AID 588379); note: potency is the fitted concentration of half-maximal effect; for activity change, negative = inhibition: 0% is about no effect
Procedure, shortened: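 Yellow fluorescence (Ex 488, Em 500-530) of Vif-coexpressing HeLa A3G-eYFP cells, scanned by Acumen cytometer, reports blocked A3G degradation. Cells plated at 700/well overnight at 37 deg C before compound addition, then a further overnight compound incubation at 37 deg C.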

[3] = test system: Zika virus NS2B-NS3 protease; experiment: Primary screen GU AMC qHTS for Zika virus inhibitors (AID 1347154);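 note: 0% = no-inhibitor control and -100% = no-enzyme control; nearly all actives have a fitted effect of over 70% in size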
Procedure, shortened: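 Unlinked Zika NS2B hydrophilic domain–NS3 protease complex at 25 nM in 10 mM Tris-HCl pH 8.0, 0.01% Tween 20, with an AMC peptide substrate. Fluorescence change (340/450 nm) over 15 min at room temperature, normalized to controls, fitted to 4-parameter Hill.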

[4] = Primary qHTS for small molecule stabilizers of the endoplasmic reticulum resident proteome: Secreted ER Calcium Modulated Protein (SERCaMP) assay (AID 1508630); note: % is set by controls: 0 for no effect and ±100 for the full control effect
Procedure, shortened: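 The SH-SY5Y reporter protocol was run at 3 concentrations up to 38.3 uM (primary) or 11 concentrations (follow-up): 16 h compound, 100 nM thapsigargin for 4 h, then extracellular luciferase luminescence.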

[5] = biological target: Rap guanine nucleotide exchange factor 3 (Homo sapiens) (UniProt O95398); experiment: Confirmatory qHTS for antagonist of cAMP-regulated guanine nucleotide exchange factor 3 (EPAC1) (AID 1645880);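 note: plate controls were DMSO only for no effect and full effect of the ATA control for full effect; nearly all actives have a fitted effect of over 55% in size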
Procedure, shortened: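 Released BODIPY-GDP fluoresces less than Rap1-bound BODIPY-GDP; the signal is followed at 480/540 nm at 5-min intervals over 30 min, after 5 min at room temperature. Reactions contain 100 nM EPAC1, 250 nM RAP1B-BODIPY-GDP and 50 uM GDP; results are normalized to ATA and DMSO.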

[6] = biological target: Rap guanine nucleotide exchange factor 3 (Homo sapiens) (UniProt O95398); experiment: Confirmatory qHTS for agonist of cAMP-regulated guanine nucleotide exchange factor 3 (EPAC1) (AID 1645881);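 note: EPAC1 catalysed release of BODIPY-GDP from Rap1B seen as fluorescence loss; 100% = effect of cAMP agonist control; nearly all actives have a fitted effect of over 75% in size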
[7] = biological target: Rap guanine nucleotide exchange factor 4 (Homo sapiens) (UniProt Q8WZA2); experiment: Confirmatory qHTS for agonist of cAMP-regulated guanine nucleotide exchange factor 4 (EPAC2) (AID 1645884);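 note: nucleotide exchange releases bodipy-GDP from Rap1 and this lowers its fluorescence; % is set by controls: 0 for no effect and ±100 for the full control effect; nearly all actives have a fitted effect of over 65% in size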
[8] = biological target: Rap guanine nucleotide exchange factor 4 (Homo sapiens) (UniProt Q8WZA2); experiment: Confirmatory qHTS for antagonist of cAMP-regulated guanine nucleotide exchange factor 4 (EPAC2) (AID 1645885); note: % is set by controls: 0 for no effect and ±100 for the full control effect; nearly all actives have a fitted effect of over 25% in size
[9] = AP1 Signaling Pathway (AID 357; active = well fitted curve in either direction with a large enough effect, not every such curve was filed as active;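 note: ME-180 reporter cells stimulated with EGF at its EC50 level; % is set by controls: 0 for no effect and ±100 for the full control effect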)
Procedure, shortened: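 In this screen, ME-180 cells in Opti-MEM with 0.5% dialyzed FBS received EC50 EGF and compound titrations for 5 h. AP-1 reporter beta-lactamase was detected via CCF4 ratio, giving AC50 for positive and negative modulators.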

[10] = biological target: Cytochrome P450 1A2 (Homo sapiens) (UniProt P05177); experiment: p450-cyp1a2 (AID 410; calls by dose curve;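 note: -100% = full effect of reference inhibitor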)
Procedure, shortened: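 Luminescent demethylation readout: Luciferin-ME (100uM, equal to Km) turned over by 20nM CYP1A2 for 60 min at room temperature after NADPH regeneration addition, following 10 min compound preincubation. Normalization used 57 uM furafylline as full inhibition.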

[11] = NFAT Signaling Pathway (AID 444; active = well fitted curve in either direction with a large enough effect, not every such curve was filed as active;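 note: carbachol stimulus at about its EC50 of 1 µM final; % is set by controls: 0 for no effect and ±100 for the full control effect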); details: Jurkat NFAT-bla M1, carbachol, beta-lactamase ratio, 5 h; at 38 µM (top of the series)
Procedure, shortened: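 Jurkat cells with NFAT-driven β-lactamase reporter and co-expressed M1 receptor, stimulated with carbachol (final 1 uM, ~EC50), compound titration, 5 h at 37 °C. CCF4 loaded 1 h at RT; 460/530 nm ratio gave %activity and AC50.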

[12] = Stat Signaling Pathway (AID 446; active = well fitted curve in either direction with a large enough effect, not every such curve was filed as active;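 note: ME-180 cervical cancer cells given 40 pM IL-6 alongside compound; SIE-controlled beta-lactamase reporter measured as 460/530 nm FRET emission ratio; % is set by controls: 0 for no effect and ±100 for the full control effect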)
Procedure, shortened: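 Emission at 460 and 530 nm (excitation 405 nm) reports SIE-controlled beta-lactamase in ME-180 cells. Cells received compound with 40 pM IL-6 for 5 hrs at 37 C; data scaled between 300 pM IL-6 and 125 nM JAK-inhibitor controls.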

[13] = biological target: Glucocorticoid receptor (Homo sapiens) (UniProt P04150); experiment: GR-EFC Redistribution (AID 451; calls by dose curve; note: potency is the fitted concentration of half-maximal effect); details: CHO-K1 GR-EFC translocation, beta-gal luminescence, 2 h
Procedure, shortened: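 CHO-K1 cells expressing nuclear EA and GR-ED fragments of b-gal; compounds titrated up to 46 uM final, 2 h at 37 C. GR nuclear translocation read as complemented b-gal luminescence after 1 h RT detection.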

[14] = biological target: Mitogen-activated protein kinase 10 (Mus musculus) (UniProt Q61831); experiment: JNK3 AlphaScreen Assay (AID 530; active = well fitted curve in either direction with a large enough effect, not every such curve was filed as active)
Procedure, shortened: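 Activity was read by AlphaScreen after JNK3-containing HepG2 lysate (cytokine pre-activated) phosphorylated biotinylated GST-cJun with 10 uM ATP at room temperature. Phospho-Ser73 cJun antibody with Protein-A acceptor beads provided detection.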

[15] = biological target: 3',5'-cyclic-AMP phosphodiesterase 4B (Homo sapiens) (UniProt Q07343); experiment: qHTS Assay for Inhibitors of PDE-IV (AID 607; active = well fitted activation curve with a large enough effect in the main read-out, with a control signal flat, not every such curve was filed as active; note: % of control where 0% means no effect)
Procedure, shortened: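 The readout is membrane depolarisation from a cAMP-sensing CNG channel, detected with a potential dye at ex 535/em 590. Cells were HEK293-derived (endogenous PDE-IV) at 1000 cells/well, titrated up to 22.9 uM final.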

[16] = qHTS Assay for Identification of Small Molecule Agonists for Hypoxia Response Element Signaling Pathway (AID 914; active = well fitted activation curve with a large enough effect in the signal ratio, with a control signal flat, not every such curve was filed as active; the % refers to the signal ratio; note: % of control where 0% means no effect); details: ME-180 (cervical carcinoma) HRE-bla reporter, beta-lactamase ratio, CoCl2, 17 h; activation: stronger effect = higher value
Procedure, shortened: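 Cells were plated overnight, pin-dosed with compound in a titration series, co-stimulated with EC50 CoCl2 and incubated 17 hours at 37 degrees Celsius. CCF4 substrate was then loaded, and AC50 values came from the 460nm/530nm ratio.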

[17] = qHTS Assay for Identification of Small Molecule Agonists for Thrombopoietin (TPO) Signaling Pathway (AID 917); note: % is set by controls: 0 for no effect and ±100 for the full control effect
Procedure, shortened: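 First, Ba/F3 cells with human TPO receptor were held overnight without IL-3. Next, compounds and TPO (26 pM final) were added. After 24 hrs at 37 C, luciferase detection reagent was added and luminescence measured following 10 min at room temperature.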

[18] = biological target: Muscarinic acetylcholine receptor M1 (Rattus norvegicus) (UniProt P08482); experiment: qHTS Assay for Antagonists of Acetylcholine Muscarinic M1 Receptor: Kinetic Measurement of Intracellular Calcium Response (AID 943);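 note: Fluo-4 calcium signal as peak divided by basal fluorescence over 4 min; nearly all actives have a fitted effect of over 75% in size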
Procedure, shortened: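 Antagonism measured as reduction of carbachol-evoked (EC80, 100 nM final) calcium flux in rat M1-CHO cells after 10 min compound exposure. Fluo-4 signal read kinetically; ratio of maximal to basal fluorescence.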

[19] = biological target: Muscarinic acetylcholine receptor M1 (Rattus norvegicus) (UniProt P08482); experiment: qHTS Assay for Antagonists of Acetylcholine Muscarinic M1 Receptor: Measurement of IP-One Response (AID 944); note: nearly all actives have a fitted effect of over 75% in size
Procedure, shortened: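 IP1 accumulation measured via TR-FRET between d2-IP1 and Eu-cryptate anti-IP1 antibody after carbachol (200 nM, EC80) stimulation for 30 min; rat M1-transfected CHO cells received compound 10 min before agonist.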

[20] = biological target: Pyruvate kinase (Leishmania mexicana) (UniProt Q27686); experiment: qHTS Validation Assay for Inhibitors of Leishmania Mexicana Pyruvate Kinase (AID 945);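 note: 0% = DMSO only neutral control wells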
Procedure, shortened: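 The enzyme is a highly purified E451W mutant of LmPYK used at 0.2 nM. It converts 0.5 mM PEP and 0.1 mM ADP over 1 h at room temperature; product ATP is quantified by luciferase luminescence relative to DMSO controls.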

[21] = biological target: Pyruvate kinase PKM (Homo sapiens) (UniProt P14618); experiment: qHTS Assay for Activators of Human Muscle Pyruvate Kinase (AID 954; active = well fitted curve in the direction sought with a large enough effect, not every such curve was filed as active;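 note: 0% = uninhibited enzyme and -100% = no enzyme or full thiadiazolimine inhibition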)
Procedure, shortened: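 PKM2, human, >95% pure, 0.1 nM; PEP 0.5 mM (Km), ADP 0.1 mM; 50 mM imidazole pH 7.2, 50 mM KCl, 0.01% Tween 20, 0.05% BSA; 1 h RT; luciferase luminescence readout.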

[22] = biological target: Alpha-galactosidase (Coffea arabica) (UniProt Q42656); experiment: Counterscreen for Glucocerebrosidase Inhibitors: qHTS Assay for Coffee Bean alpha-Galactosidase at pH 4.5 (AID 957);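 note: plate controls were enzyme alone for no effect and no enzyme for full effect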
Procedure, shortened: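 Fluorogenic qHTS at pH 4.5 (citrate buffer with Tween-20): 2 nM enzyme, 80 uM 4-MU-alpha-galactoside substrate, compound titrated 0.7 nM to 77 uM, 20 min room temperature. Glycine/NaOH stop; 4-MU read Ex 365/Em 440; Hill-equation AC50 against no-enzyme and enzyme controls.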

[23] = biological target: Alpha-galactosidase A (Homo sapiens) (UniProt P06280); experiment: Counterscreen for Glucocerebrosidase Inhibitors: qHTS Assay for Human alpha-Galactosidase at pH 4.5 (AID 992); note: 0% is about no effect
Procedure, shortened: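 Fluorogenic 4-MU alpha-D-galactoside (80 uM) hydrolysis, 2 nM enzyme, pH 4.5 citrate buffer + 0.005% Tween-20; 20 min RT; NaOH/glycine pH 10 stop; Ex365/Em440. Compounds titrated 0.7 nM–77 uM; Hill-equation AC50.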

[24] = biological target: alpha-glucosidase (Oryza sativa, rice) (UniProt Q653V4); experiment: Counterscreen for Glucocerebrosidase Inhibitors: qHTS Assay for Rice alpha-Glucosidase at pH 5.0 (AID 997);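 note: 0% = full activity with enzyme and -100% = basal without enzyme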
Procedure, shortened: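 Endpoint fluorogenic assay at pH 5.0: compounds (0.7 nM to 77 uM) titrated against 4 nM rice enzyme and 400 uM 4-MU-alpha-glucoside for 20 min at room temperature; NaOH/glycine stop, read ex 365/em 440 nm, Hill-fitted AC50.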

[25] = biological target: Alpha-galactosidase (Coffea arabica) (UniProt Q42656); experiment: Counterscreen for Glucocerebrosidase Inhibitors: qHTS Assay for Coffee Bean alpha-Galactosidase at pH 5.9 (AID 998);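 note: plate controls were uninhibited enzyme for no effect and no-enzyme basal signal for full effect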
Procedure, shortened: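 Enzyme 2 nM + cpd (0.7 nM–77 uM titration) + 4-MU-alpha-Gal 80 uM, pH 5.9 citrate/Tween-20, RT 20 min, NaOH/glycine stop pH 10, fluor 365/440. Normalized to no-enzyme and full-activity controls; Hill-fit AC50.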

[26] = qHTS Assay for Lipid Storage Modulators (AID 1519; calls by dose curve); details: Drosophila S3 cells, BODIPY lipid droplet/cell ratio, laser cytometry, cells loaded with oleic acid
Procedure, shortened: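 Cells seeded at 5,000 per well were treated with compounds over a concentration series and loaded with oleic acid (400 uM, as added). Lipid droplet fluorescence (488 nm excitation, 500-530 nm channel) was read by laser-scanning cytometry and normalized to 20 uM Triacsin C.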

Chain of Glucocorticoid receptor (Homo sapiens) (P04150 whole entry, looked up, the tested form may be a part): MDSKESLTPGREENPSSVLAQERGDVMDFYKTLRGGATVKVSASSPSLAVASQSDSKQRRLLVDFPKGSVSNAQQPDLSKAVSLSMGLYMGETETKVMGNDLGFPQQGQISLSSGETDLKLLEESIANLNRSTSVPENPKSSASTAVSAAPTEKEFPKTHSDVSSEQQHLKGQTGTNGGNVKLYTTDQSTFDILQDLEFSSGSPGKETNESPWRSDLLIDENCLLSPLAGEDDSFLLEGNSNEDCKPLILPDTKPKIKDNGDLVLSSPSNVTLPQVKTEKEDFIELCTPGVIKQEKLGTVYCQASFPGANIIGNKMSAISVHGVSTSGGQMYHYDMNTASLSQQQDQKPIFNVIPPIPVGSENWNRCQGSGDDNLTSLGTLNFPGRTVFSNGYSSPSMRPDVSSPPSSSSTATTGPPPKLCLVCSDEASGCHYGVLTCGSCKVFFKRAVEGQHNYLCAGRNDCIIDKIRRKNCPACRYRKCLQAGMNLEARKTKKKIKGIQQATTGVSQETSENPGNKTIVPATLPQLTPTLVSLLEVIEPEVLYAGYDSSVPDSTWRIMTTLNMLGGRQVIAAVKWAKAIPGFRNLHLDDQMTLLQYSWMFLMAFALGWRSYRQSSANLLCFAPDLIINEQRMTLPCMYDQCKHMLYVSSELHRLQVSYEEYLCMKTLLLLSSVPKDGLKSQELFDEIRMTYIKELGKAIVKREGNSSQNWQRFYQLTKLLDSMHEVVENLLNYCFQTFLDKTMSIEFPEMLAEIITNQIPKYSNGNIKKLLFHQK
Chain of Rap guanine nucleotide exchange factor 3 (Homo sapiens) (O95398 whole entry, looked up): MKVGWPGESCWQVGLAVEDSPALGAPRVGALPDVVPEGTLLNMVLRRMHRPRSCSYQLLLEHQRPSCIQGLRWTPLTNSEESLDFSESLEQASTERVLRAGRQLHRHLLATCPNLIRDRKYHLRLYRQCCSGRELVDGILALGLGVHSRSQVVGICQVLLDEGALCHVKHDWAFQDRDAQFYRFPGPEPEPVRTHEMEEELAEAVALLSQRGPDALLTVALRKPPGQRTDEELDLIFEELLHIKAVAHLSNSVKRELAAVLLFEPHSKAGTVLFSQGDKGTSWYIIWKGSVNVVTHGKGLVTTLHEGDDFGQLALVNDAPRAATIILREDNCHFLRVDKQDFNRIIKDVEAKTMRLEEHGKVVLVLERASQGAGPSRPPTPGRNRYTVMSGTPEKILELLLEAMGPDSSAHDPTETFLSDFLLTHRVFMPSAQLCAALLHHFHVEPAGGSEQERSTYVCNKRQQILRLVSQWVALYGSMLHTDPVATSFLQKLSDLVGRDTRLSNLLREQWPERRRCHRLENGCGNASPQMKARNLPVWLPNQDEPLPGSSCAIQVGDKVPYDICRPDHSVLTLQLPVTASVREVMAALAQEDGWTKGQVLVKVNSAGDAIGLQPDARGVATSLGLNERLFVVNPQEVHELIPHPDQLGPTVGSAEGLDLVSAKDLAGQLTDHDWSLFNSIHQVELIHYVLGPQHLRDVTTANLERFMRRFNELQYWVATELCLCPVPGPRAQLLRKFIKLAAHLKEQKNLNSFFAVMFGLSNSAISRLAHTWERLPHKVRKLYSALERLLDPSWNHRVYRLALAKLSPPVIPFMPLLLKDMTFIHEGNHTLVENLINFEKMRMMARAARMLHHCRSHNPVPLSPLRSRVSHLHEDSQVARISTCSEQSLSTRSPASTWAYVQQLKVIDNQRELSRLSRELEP
Chain of Muscarinic acetylcholine receptor M1 (Rattus norvegicus) (P08482 whole entry, looked up): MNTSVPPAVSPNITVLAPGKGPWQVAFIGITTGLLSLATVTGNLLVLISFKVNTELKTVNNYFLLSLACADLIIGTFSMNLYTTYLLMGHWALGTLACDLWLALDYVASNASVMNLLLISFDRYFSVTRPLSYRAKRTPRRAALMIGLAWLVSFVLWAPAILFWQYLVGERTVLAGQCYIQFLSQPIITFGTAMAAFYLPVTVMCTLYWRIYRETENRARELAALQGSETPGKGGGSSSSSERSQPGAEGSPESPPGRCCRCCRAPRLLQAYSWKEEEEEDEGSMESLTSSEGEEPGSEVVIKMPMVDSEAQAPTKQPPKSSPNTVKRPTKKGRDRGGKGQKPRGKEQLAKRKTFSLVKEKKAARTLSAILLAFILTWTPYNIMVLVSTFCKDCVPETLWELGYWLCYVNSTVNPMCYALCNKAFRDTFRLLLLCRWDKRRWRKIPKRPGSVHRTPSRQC
Chain of Rap guanine nucleotide exchange factor 4 (Homo sapiens) (Q8WZA2 whole entry, looked up): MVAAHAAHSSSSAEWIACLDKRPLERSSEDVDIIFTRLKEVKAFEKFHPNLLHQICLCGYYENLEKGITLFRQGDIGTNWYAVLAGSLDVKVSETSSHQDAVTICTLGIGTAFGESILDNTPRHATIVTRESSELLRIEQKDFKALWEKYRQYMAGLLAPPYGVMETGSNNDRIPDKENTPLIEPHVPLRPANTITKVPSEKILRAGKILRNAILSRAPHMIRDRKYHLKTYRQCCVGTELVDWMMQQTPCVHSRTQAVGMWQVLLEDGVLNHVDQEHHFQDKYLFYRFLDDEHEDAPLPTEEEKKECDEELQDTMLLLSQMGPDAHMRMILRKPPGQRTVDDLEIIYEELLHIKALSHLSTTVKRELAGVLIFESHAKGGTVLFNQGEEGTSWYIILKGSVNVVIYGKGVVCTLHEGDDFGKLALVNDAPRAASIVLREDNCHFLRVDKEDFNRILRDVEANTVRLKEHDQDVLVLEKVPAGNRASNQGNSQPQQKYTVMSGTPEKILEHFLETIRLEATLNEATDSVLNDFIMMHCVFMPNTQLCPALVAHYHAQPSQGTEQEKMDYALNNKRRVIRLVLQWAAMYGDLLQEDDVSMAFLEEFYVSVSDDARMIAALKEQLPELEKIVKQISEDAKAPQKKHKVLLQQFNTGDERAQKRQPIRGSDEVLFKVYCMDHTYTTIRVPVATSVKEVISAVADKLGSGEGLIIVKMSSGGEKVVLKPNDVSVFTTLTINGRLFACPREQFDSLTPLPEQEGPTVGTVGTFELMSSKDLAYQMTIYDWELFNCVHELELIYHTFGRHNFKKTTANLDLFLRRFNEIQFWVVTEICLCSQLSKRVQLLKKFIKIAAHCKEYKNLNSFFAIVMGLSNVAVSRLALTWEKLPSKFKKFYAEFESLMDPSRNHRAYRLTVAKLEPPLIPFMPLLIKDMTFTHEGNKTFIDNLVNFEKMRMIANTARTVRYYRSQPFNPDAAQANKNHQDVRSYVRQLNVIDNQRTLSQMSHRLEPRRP
Chain of Alpha-galactosidase (Coffea arabica) (Q42656 whole entry, looked up): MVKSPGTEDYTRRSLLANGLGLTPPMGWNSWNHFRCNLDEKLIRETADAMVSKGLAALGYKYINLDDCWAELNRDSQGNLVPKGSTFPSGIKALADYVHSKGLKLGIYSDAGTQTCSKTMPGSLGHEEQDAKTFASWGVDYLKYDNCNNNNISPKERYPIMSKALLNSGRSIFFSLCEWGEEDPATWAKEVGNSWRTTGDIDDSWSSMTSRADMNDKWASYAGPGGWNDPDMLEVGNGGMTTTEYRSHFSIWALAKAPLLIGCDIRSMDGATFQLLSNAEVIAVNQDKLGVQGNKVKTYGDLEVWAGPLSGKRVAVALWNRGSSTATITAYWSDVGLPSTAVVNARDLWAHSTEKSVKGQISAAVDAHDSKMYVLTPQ
Chain of DNA dC->dU-editing enzyme APOBEC-3G (Homo sapiens) (Q9HC16 whole entry, looked up): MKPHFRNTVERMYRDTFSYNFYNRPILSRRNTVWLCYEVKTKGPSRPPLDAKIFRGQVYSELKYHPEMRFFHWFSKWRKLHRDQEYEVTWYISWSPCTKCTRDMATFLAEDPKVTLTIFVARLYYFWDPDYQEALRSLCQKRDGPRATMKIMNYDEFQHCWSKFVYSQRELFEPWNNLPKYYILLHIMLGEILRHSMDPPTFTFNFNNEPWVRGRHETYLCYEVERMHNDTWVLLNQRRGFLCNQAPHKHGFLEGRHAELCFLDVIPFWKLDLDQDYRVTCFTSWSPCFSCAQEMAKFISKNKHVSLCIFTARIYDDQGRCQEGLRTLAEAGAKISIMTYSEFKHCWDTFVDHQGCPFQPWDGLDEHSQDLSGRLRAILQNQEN
Chain of Pyruvate kinase (Leishmania mexicana) (Q27686 2-499 E452W): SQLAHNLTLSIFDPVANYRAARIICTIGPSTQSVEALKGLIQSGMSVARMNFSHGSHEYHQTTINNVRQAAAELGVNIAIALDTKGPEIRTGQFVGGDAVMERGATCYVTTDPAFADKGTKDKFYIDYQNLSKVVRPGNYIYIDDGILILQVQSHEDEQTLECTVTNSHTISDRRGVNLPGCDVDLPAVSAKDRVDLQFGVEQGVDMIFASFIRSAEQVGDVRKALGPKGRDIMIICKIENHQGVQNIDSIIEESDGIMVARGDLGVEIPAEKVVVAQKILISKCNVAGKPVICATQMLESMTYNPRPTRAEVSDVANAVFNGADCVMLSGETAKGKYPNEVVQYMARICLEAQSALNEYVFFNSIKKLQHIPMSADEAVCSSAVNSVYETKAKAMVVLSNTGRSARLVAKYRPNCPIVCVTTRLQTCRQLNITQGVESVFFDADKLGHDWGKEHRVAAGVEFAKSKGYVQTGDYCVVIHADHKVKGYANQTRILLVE
Chain of Alpha-galactosidase A (Homo sapiens) (P06280 whole entry, looked up): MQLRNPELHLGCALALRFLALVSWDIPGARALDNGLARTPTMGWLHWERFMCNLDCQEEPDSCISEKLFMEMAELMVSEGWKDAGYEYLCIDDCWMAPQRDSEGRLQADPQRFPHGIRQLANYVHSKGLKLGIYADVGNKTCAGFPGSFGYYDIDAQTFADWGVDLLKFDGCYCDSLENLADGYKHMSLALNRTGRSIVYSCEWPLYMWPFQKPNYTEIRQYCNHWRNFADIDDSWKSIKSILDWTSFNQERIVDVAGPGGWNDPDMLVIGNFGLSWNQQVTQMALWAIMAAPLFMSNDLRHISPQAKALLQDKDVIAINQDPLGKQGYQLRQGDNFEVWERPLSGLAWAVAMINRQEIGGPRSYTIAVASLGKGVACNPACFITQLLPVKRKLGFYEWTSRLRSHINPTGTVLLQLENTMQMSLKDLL

CN1Cc2ccccc2[C@@H]2c3cccc4[nH]cc(c34)C[C@H]21
active: Potency [2] 26.6 µM
inactive: Potency [1] > 46 µM | Potency [3] | Potency [4] | Potency [5] | outcome [6] | outcome [7] | Potency [8]

CCCC[C@@H](C)[C@@H](OC(=O)C[C@@H](CC(=O)O)C(=O)O)[C@H](C[C@@H](C)C[C@H](O)CCCC[C@@H](O)C[C@H](O)[C@H](C)N)OC(=O)C[C@H](CC(=O)O)C(=O)O
inactive: Potency [3] | Potency [4]

C[C@H](N)Cc1c[nH]c2ccc(O)cc12
inactive: outcome [9] | Potency [10] | activity change, negative = inhibition [11] 3.63% | outcome [12] | Potency [1] > 46 µM | Potency [13] > 46 µM | outcome [14] | Potency [15] | activation [16] -4.29% | outcome [17] | Potency [18] | Potency [19] | outcome [20] | outcome [21] | outcome [22] | outcome [23] | outcome [24] | outcome [25] | activity change, negative = inhibition ([26]; at 57.5 µM (top of the series)) 0.648% | Potency [2] | Potency [3] | Potency [4]
23.2%: max response ([26]; measured here: lipid channel max response)
20.6%: max response ([26]; measured here: cell count channel max response)
